Measurements from PubChem BioAssay.
Calls of active or inactive are those of the source.

Experiment: plasmodial surface anion channel blockers, osmotic lysis – cell-based, P. falciparum Indochina, OD700, 18 h, primary screen (AID 1157)
Conditions: P. falciparum Indochina infected erythrocytes, osmotic lysis OD700, 18 h; higher = more signal, called active from +8 up or from −8 down

z-score, inactive:
CC(C)c1ccc(NN2C(C(O)c3ccc4c(c3)OCO4)C=CC3C(=O)N(c4ccccc4)C(=O)C32)cc1 (centres undefined) 0.778
C[C@@H]1CCC2C(=O)N(Cc3ccccc3)C[C@@H](O)CN2[C@H]1c1ccc(Br)cc1 (some centres undefined) -0.567
O=C1[C@H]2[C@H]3[C@H](O)[C@H](O)CC(=NO[C@@H]4O[C@H](CO)[C@@H](O)[C@H](O)[C@H]4O)[C@H]3CC[C@H]2C(=O)N1Cc1ccc2c(c1)OCO2 1.04
CC[C@@H](c1ccccc1)n1c(=O)n2n(c1=O)[C@H]1[C@H](O)[C@@H]3O[C@@H]3C(=NOCC=C(C)CCC=C(C)C)[C@H]1CC2 0.355
CC(C)(C)N1C(=O)[C@H]2[C@H]3[C@H](O)[C@H](O)CC(=NO[C@@H]4O[C@H](CO)[C@@H](O)[C@H](O)[C@H]4O)[C@@H]3CC[C@H]2C1=O 0.106
CC(C)(C)N1C(=O)[C@H]2[C@H]3[C@H](O)[C@H](O)CC(=NOCc4ccccc4)[C@@H]3CC[C@H]2C1=O -2.27
COCCOC(=O)N1C(=O)[C@@]2(c3cc(C#CCNC(N)=O)ccc31)[C@H](c1ccccc1OCCO)N1[C@H](c3ccccc3)[C@H](c3ccccc3)OC(=O)[C@H]1[C@@H]2C(=O)N1CCN(c2ncccn2)CC1 -2.06
COc1ccc(O[C@H]2C=C[C@@H](c3ccccc3)O[C@@H]2COC(=O)N2CCCCC2)cc1 -0.169
CCc1cccc(NC(=O)O[C@H]2[C@H](OC(=O)Nc3ccc4c(c3)OCO4)[C@@H](OC(=O)Nc3ccc4c(c3)OCO4)[C@@H](OC)O[C@@H]2CO)c1 0.495
